Test results from PubChem BioAssay (NCI).
About 79,000 compounds went through this panel and 15% of them were active in at least one assay; those are over-represented in the sample as a whole. Values without a mark were called inactive. Activity calls are given as the source filed them. Rule as the data show it: active = growth inhibition above about 70%; inactive = the rest.

Legend:
[1] = NCI Yeast Anticancer Drug Screen. Data for the rad50 strain (AID 155);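 also: 0% = growth of vehicle-only cultures of the same strain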; conditions: S. cerevisiae rad50 strain growth inhibition, hits give high values
Method in brief: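 Relative growth inhibition (compound vs vehicle) was measured in yeast with a defined repair-gene alteration.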

[2] = NCI Yeast Anticancer Drug Screen. Data for the mec2-1 strain (AID 157); conditions: S. cerevisiae mec2-1 strain, hits give high values
Method in brief: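 Vehicle-treated cultures served as reference for growth inhibition of compound-exposed mec2-1 yeast.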

[3] = NCI Yeast Anticancer Drug Screen. Data for the sgs1 mgt1 strain (AID 161);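 also: 0% = growth of cultures given vehicle only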; conditions: S. cerevisiae sgs1 mgt1 strain, hits give high values
Method in brief: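 Test agents were incubated with a DNA-repair-mutant yeast strain. Growth was then read and compared against vehicle-treated controls.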

[4] = NCI Yeast Anticancer Drug Screen. Data for the cln2 rad14 strain (AID 165);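 also: 0% = growth equal to vehicle treated cultures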; conditions: S. cerevisiae cln2 rad14 strain, hits give high values
Method in brief: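 Each compound was tested on cln2 rad14 yeast. Inhibition of growth was calculated against vehicle-exposed controls.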

[5] = NCI Yeast Anticancer Drug Screen. Data for the bub3 strain (AID 167); conditions: S. cerevisiae bub3 mutant strain, hits give high values
Method in brief: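 Screening used yeast with an engineered genetic alteration affecting cell cycle control. Compound-exposed cultures were compared with vehicle cultures, and reduced growth was taken as inhibition.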

[6] = NCI Yeast Anticancer Drug Screen. Data for the mlh1 rad18 strain (AID 175); conditions: S. cerevisiae mlh1 rad18 strain growth inhibition, hits give high values
Method in brief: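 Vehicle-treated cultures served as the reference for growth inhibition in a yeast strain carrying DNA damage repair alterations exposed to each compound.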

[7] = at 5.0 µM (retest, dose inferred, filed as 0.5)
[8] = at 50.0 µM (retest, dose inferred, filed as 5.0)

Row | SMILES | growth inhibition [1, 7] | growth inhibition [1, 8] | growth inhibition ([1]; at 50.0 µM) | growth inhibition [2, 7] | growth inhibition [2, 8] | growth inhibition ([2]; at 50.0 µM) | growth inhibition [3, 7] | growth inhibition [3, 8] | growth inhibition ([3]; at 50.0 µM) | growth inhibition [4, 7] | growth inhibition [4, 8] | growth inhibition ([4]; at 50.0 µM) | growth inhibition [5, 7] | growth inhibition [5, 8] | growth inhibition ([5]; at 50.0 µM) | growth inhibition [6, 7] | growth inhibition [6, 8] | growth inhibition ([6]; at 50.0 µM)
1 | c1ccc2c(c1)ccc1ncccc12 | 8% | 70% (active) | 81.8% (active) | 3% | 23% | 3.15% | 0% | 38% | 47.6% | 2% | 10% | -12.2% | 6% | 62% | 46.9% | 6% | 43% | 64.8%
2 | CCOC(=O)C(CCOC)C(=O)OCC | 4% | 81% (active) | 73.3% (active) | 0% | 30% | 70.9% (active) | 1% | 46% | 43.9% | 3% | 65% | 41.8% | 1% | 48% | 95.7% (active) | 5% | 72% (active) | 43.6%
3 | CCN(CC)CCOC(=O)C1CCCCC1C(=O)C1CCCCC1 (stereo unspecified) | -3% | 3% | 29.4% | -3% | 0% | -1.6% | -7% | 5% | 21.4% | -2% | 8% | 34.5% | -3% | 14% | 0.85% | 1% | 1% | 11.7%
4 | Cc1cc2c(c3c1C(=O)CC3)C(C)(C)CC2(C)C | 1% | 77% (active) | 2.9% | -1% | 76% (active) | 9.15% | 1% | 70% (active) | 1.65% | -2% | 78% (active) | -4.5% | 25% | 92% (active) | 70.2% (active) | -3% | 64% | 6.05%
5 | Cc1ccc(S(=O)(=O)Nc2ccc(C)cc2C)cc1 | -3% | 96% (active) | 85.5% (active) | -6% | 96% (active) | 54% | -2% | 97% (active) | 55.4% | -3% | 83% (active) | 32.8% | -1% | 95% (active) | 63.4% | -2% | 95% (active) | 75.2% (active)
6 | CCc1cccc(CC)c1Nc1nc2c(s1)C(=O)c1ccccc1C2=O | 100% (active) | 99% (active) | 89.5% (active) | 100% (active) | 99% (active) | 91.9% (active) | 100% (active) | 99% (active) | 92.7% (active) | 87% (active) | 98% (active) | 90.3% (active) | 100% (active) | 99% (active) | 92.2% (active) | 99% (active) | 98% (active) | 90.8% (active)
7 | O=c1c2cccc3cccc(c4oc5c6cccc7cccc(c(=O)c5c14)c76)c32 | 16% | 92% (active) | 95.5% (active) | 13% | 97% (active) | 88.5% (active) | 15% | 97% (active) | 97.2% (active) | 13% | 88% (active) | 93.9% (active) | 37% | 94% (active) | 96.3% (active) | 17% | 97% (active) | 98.9% (active)
